“And” between values parts separate entries of the source, which are not always exact repeats. Equal entries are not always repeated. In all, about 320,000 compounds went through this assay and about 2,100 (0.66%) were called active. About 53% were inconclusive and are not listed. Calls follow the shape of the dose curve; as a rule, active = well fitted inhibition curve with a large enough effect in the signal ratio, with a control signal flat (not every such curve was filed as active); inconclusive = small, poorly fitted or top-dose-only effect, or effect the other way, or a change in a side signal; inactive = flat fitted curve, though single readings scatter; the % refers to the signal ratio. What follows is part of a selection rich in actives, with near analogues and random picks from the rest.
assay: qHTS Assay for Lipid Storage Modulators in Drosophila S3 Cells; conditions: BODIPY lipid droplet fluorescence, 18-24 h, cells fed with added oleic acid; cell number change: measured here: cell count max response; series mostly up to 46.1 µM;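 as to cell number change: cells counted by Cell Tracker Red CMTPX staining in the red channel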; as to lipid storage change, negative = inhibition: % is scaled to controls: 0 for no effect and ±100 for the full control effect
Procedure, shortened: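 Drosophila S3 cells loaded with oleic acid (400 uM, as added) and compounds at several concentrations; lipid droplets imaged by 488-nm laser-scanning cytometry, 500–530 nm intensity and object ratio to cell channel. Percent activity normalized to 20 uM Triacsin C.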
Potency is read from the fitted curve at half-maximal effect.

| Structure (SMILES) | Potency | cell number change | lipid storage change, negative = inhibition |
| --- | --- | --- | --- |
| O=C(NC(Cc1ccccc1)C(=O)O)/C(=C/c1cccc(Br)c1)NC(=O)c1ccco1 (stereo unspecified) | 1.84 µM (active) |  |  |
| C[C@]12C=CC(=O)C=C1CC[C@@H]1[C@@H]2C(=O)C[C@@]2(C)[C@H]1CC[C@]2(O)C(=O)CO | inactive | 21.3% and -3.16% |  |
| COc1cc(NC(=O)CC2NCCNC2=O)cc(OC)c1 (stereo unspecified) | inactive | 2.74% |  |
| CCCN(c1ccccc1F)S(=O)(=O)c1cc(-c2cc(C)no2)ccc1OC | 4.61 µM (active) | -29.5% |  |
| O=C(O)c1cccc(-c2ccc(/C=C3/SC(=Nc4ccccc4)N(Cc4cccnc4)C3=O)o2)c1 | inactive | -5.87% |  |
| O=C(CCl)N1c2ccccc2SCC1c1ccccc1 (stereo unspecified) | 1.03 µM (active) | -4.27% |  |
| O=C(COC(=O)c1ccccn1)Nc1cccc(Cl)c1 | inactive | -4.94% |  |
| O=C(c1ccc(C(F)(F)F)cc1)N1CCN(S(=O)(=O)c2ccc3c(c2)OCCCO3)CC1 | inactive | 3.78% |  |
| COc1ccc(NC(=O)CN2CCC(C(=O)c3ccc(F)cc3)CC2)c(OC)c1 | inactive | -0.87% |  |
| CCCCCCC(=O)Oc1ccc(N2C(=O)CCC2=O)cc1 | inactive | -4.94% |  |
| CCc1c(C)nc(N)n2c(SCC(=O)Nc3ccccc3OC)nnc12 | inactive | 6.92% |  |
| Cc1ccc(C)c(NC(=O)COc2coc(CN3CCc4ccccc4C3)cc2=O)c1 | 6.51 µM (active) | -25.7% |  |
| Cc1cc(OCC(O)CNC(C)(C)C)ccc1Cl (stereo unspecified) | inactive | 3.23% |  |
| COc1ccccc1N(CC(=O)Nc1ccccc1C(=O)N1CCOCC1)S(C)(=O)=O | inactive | 1.26% |  |
| O=C(Cn1[nH]c(=O)c2ccccc2c1=O)Nc1cccnc1 | inactive | 7.37% |  |
| C/C(CS(=O)(=O)c1ccccc1)=N\O | inactive | -17.1% |  |
| COC(=O)Cc1cc(=O)n2[nH]c(C)c(-c3ccccc3)c2n1 | inactive | -1.66% |  |
| CCOC(=O)Cn1cc([N+](=O)[O-])c(OC)n1 | 23.1 µM (active) | -15% |  |
| CC12CCC(=O)C=C1CCC1C2C(=O)CC2(C)C1CCC2(O)C(=O)CO (stereo unspecified) | 16.4 µM (active) | -13.5% |  |
| CCOC(=O)C1(Cc2cccc(Cl)c2)CCCN(C(=O)c2cc(C)n(C)n2)C1 (stereo unspecified) | inactive | 17.5% |  |
| Cc1ccc(CNC(=O)CCNS(=O)(=O)c2ccc(C)cc2)cc1 | inactive | -14.3% |  |
| CN1CCN(Cc2nc(N)nc(Nc3ccc4c(c3)OCCO4)n2)CC1 | inactive | -0.153% |  |
| COc1ccc(S(=O)(=O)N(CC(=O)Nc2cccnc2)c2ccccc2OC)cc1 | inactive |  |  |
| CC(C)OC(=O)n1c(=S)oc2ccccc21 | inactive | -3.93% |  |
| Cc1c(C)c2ccc(OCC(=O)N3CC[C@@]4(O)CCCC[C@H]4C3)cc2oc1=O | inactive | 0.17% |  |
| O=C(O)COc1ccc2oc3c(c2c1)CCCC3 | inactive | 21.3% |  |
| CC(NC(=O)C1CCC1)c1ccccc1 (stereo unspecified) | inactive |  |  |
| CC(/C=N/NC(=O)c1nnn(-c2nonc2N)c1CN(C)C)=C\c1ccco1 | inactive | -0.367% |  |

| Structure (SMILES) | Potency | cell number change | lipid storage change, negative = inhibition |
| --- | --- | --- | --- |
| CC(C)N(C)Cc1nnnn1CC(=O)NCc1cc(F)cc(C(F)(F)F)c1 | inactive | -9.03% |  |
| O=C(c1cc(COc2ccc3ncccc3c2)on1)N1CCCC1 | 7.31 µM (active) | -24% |  |
| CC12CN(C(=O)c3ccc(Cl)cc3)C3(C#N)CC1CCC23C (stereo unspecified) | inactive |  |  |
| COc1ccc(CNC(=O)CN2C(=O)NC(C)(c3cccc(Br)c3)C2=O)cc1 (stereo unspecified) | inactive | 15.2% |  |
| Cc1ccc(S(=O)(=O)NCCC(=O)NCCOc2ccccc2)cc1 |  | 2.02% | -20.7% [at 0.0737 µM] (inactive) |
| CN(C)c1ccc(NC(=O)CN2CCC(N3CCCCC3)CC2)cc1 | 23.1 µM (active) | -25.9% |  |
| Cc1ccc(S(=O)(=O)N(C)C)cc1NC(=O)c1cncc(Br)c1 | 8.2 µM (active) | -18% |  |
| CSCC[C@H](NC(=O)Nc1cccc(Br)c1)C(=O)O | inactive | 8.72% |  |
| Cc1ccc(NC2CCCN(C(=O)c3ccoc3)C2)cc1C (stereo unspecified) | inactive | -11.9% |  |
| COc1ccc(NC(=O)Cn2cnc3c(nnn3-c3ccc(C)cc3)c2=O)cc1 |  | -12.8% | -12.6% [at 9.22 µM] (inactive) |
| CC1CCN(C(=O)CN(Cc2ccc(F)cc2)S(C)(=O)=O)CC1 | inactive | -15.4% |  |
| O=S(=O)(c1ccccc1)N1CCN(c2cccc(Cl)c2)CC1 | inactive | -13.5% |  |
| COc1ccc(NCc2nnc(SCC(=O)NCc3ccco3)n2-c2ccccc2OC)cc1 | inactive | 13.6% |  |
| O=C(CCCCCNC(=O)c1ccccc1)N/N=C/c1ccc(O)cc1O | inactive | 1.3% |  |
| Cc1c(NC(=O)COc2cccc(F)c2)c(=O)n(-c2ccccc2)n1C | inactive | -5.04% |  |
| Cc1nnc2n1CCCCC2 | inactive | 4.65% |  |
| CC(C)[C@H](NC(=O)C1(c2ccccc2)CCN(C(=O)OC(C)(C)C)CC1)C(=O)O | inactive | 0.279% |  |
| COc1ccc(CNC(=O)C(c2cccc(C)c2)N(C(=O)c2csnn2)C2CC2)cc1 (stereo unspecified) | 2.06 µM (active) | 16.2% |  |
| Cc1ccc(Nc2ccccc2)nn1 | inactive | 17% |  |
| CCCc1cc(C(=O)Nc2cccc([N+](=O)[O-])c2)cs1 | 20 µM (active) | 24.5% |  |
| CCOC(=O)c1c(NC(=S)N2CCOCC2)sc2c1CCN(C(=O)OCC)C2 | inactive | -10.4% |  |
| COc1cc(/C=C/c2noc(-c3ccccc3O)n2)ccc1OC(C)=O | inactive | 8.42% |  |
| O=C(CN(C(=O)c1csnn1)c1ccc(Cl)cc1)NCc1ccc2c(c1)OCO2 | inactive | 3.81% |  |
| CC1CCN(C(CNS(=O)(=O)c2ccccc2)c2ccccc2)CC1 (stereo unspecified) | 0.461 µM (active) | 12.1% |  |
| CCOC(=O)CCc1c(C)nc2cc(-c3ccc(F)cc3)[nH]n2c1=O | inactive | -12% |  |
| CCC(C(=O)NCc1ccco1)N(C(=O)CNS(=O)(=O)c1ccccc1)c1ccc(F)cc1 (stereo unspecified) | inactive | -3.04% |  |
| O=[N+]([O-])C1=CC=C2C(=NC3(CCCCC3)N2O)C1=NCCO | inactive | -8.38% |  |

Reference: PubChem BioAssay AID2685 (National Center for Advancing Translational Sciences (NCATS), 2010)
